In the supplement of paper PMC6411743:
± gives the standard deviation of the averaged measurements. Targets with the largest changes are over-represented here; the source holds about 5,400 in all.

Compound: Nc1nc2c(ncn2[C@@H]2O[C@H](COP(=O)(O)OP(=O)(O)OP(=O)(O)O)[C@@H](O)[C@H]2O)c(=O)[nH]1 [guanosine triphosphate]
Experiment: NP40-soluble protein abundance relative to vehicle (solubility fold change) (ratio); higher = more soluble protein in presence of GTP
Summary of the method: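 Eight concentrations, 0.1 to 10 mM, were tested on Jurkat crude lysate for 10 min at room temperature and then 3 min at 37 °C, in three independent experiments. The lysate was solubilised with 0.8% NP40 and benzonase, ultracentrifuged, and the supernatant TMT-labelled for LC-MS/MS. Each value is the fold change against the detergent-processed vehicle in its own replicate, from vsn-normalised intensities.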

Chain of UniProt Q9UQN3 (Q9UQN3 whole entry): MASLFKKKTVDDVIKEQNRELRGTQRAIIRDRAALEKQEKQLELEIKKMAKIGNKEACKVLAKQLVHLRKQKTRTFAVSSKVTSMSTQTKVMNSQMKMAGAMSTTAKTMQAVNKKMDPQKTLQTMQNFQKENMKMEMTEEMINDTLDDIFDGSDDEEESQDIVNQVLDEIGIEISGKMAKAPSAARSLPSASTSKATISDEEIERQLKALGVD
Chain of UniProt Q9BX67 (Q9BX67 whole entry): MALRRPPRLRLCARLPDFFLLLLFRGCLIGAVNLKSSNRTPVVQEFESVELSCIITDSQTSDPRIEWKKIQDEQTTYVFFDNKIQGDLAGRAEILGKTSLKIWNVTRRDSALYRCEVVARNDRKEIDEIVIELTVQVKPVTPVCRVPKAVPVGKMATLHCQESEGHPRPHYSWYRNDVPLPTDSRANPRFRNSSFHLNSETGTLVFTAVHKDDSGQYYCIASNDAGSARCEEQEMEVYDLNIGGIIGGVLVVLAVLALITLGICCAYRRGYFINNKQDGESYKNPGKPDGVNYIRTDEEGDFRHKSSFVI
Chain of UniProt Q9UGP8 (Q9UGP8 whole entry): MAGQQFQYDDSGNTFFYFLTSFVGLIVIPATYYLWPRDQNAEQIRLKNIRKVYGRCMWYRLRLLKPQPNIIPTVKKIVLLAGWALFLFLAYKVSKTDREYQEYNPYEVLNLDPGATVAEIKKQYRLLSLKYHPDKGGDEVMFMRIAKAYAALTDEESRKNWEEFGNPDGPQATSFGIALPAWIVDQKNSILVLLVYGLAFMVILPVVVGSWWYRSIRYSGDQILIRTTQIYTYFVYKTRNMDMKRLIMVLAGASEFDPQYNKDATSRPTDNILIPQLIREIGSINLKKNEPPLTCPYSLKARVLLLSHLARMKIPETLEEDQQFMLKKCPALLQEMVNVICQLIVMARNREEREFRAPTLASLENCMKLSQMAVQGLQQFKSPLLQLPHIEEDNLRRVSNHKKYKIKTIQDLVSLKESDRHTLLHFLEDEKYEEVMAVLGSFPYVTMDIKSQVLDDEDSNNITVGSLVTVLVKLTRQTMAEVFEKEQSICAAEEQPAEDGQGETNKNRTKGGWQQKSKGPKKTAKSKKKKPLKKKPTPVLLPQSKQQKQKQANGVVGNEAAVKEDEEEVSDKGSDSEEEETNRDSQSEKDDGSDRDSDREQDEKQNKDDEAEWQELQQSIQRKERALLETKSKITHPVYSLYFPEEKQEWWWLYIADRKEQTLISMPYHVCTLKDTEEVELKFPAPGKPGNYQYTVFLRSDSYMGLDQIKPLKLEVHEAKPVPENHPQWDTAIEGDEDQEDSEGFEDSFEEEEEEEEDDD
Chain of UniProt Q03519 (Q03519 whole entry, one chain of several): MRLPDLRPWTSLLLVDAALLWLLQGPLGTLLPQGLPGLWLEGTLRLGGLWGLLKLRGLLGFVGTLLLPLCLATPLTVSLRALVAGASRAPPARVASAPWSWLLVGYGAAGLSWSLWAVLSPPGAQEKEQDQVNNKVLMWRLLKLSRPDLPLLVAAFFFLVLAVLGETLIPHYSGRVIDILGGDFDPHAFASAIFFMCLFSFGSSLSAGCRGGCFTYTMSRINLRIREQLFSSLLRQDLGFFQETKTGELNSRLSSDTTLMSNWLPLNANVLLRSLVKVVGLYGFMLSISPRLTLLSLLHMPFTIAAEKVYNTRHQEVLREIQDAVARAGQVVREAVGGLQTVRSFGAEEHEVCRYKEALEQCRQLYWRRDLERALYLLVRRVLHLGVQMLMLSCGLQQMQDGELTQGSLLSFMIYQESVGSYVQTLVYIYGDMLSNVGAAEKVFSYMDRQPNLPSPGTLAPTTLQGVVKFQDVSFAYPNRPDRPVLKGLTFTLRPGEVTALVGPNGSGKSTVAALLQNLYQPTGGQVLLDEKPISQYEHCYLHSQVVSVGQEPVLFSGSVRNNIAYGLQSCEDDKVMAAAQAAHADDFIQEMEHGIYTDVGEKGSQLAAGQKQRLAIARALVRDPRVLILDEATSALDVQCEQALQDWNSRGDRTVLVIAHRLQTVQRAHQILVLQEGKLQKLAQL
Chain of UniProt Q9Y2X3 (Q9Y2X3 whole entry): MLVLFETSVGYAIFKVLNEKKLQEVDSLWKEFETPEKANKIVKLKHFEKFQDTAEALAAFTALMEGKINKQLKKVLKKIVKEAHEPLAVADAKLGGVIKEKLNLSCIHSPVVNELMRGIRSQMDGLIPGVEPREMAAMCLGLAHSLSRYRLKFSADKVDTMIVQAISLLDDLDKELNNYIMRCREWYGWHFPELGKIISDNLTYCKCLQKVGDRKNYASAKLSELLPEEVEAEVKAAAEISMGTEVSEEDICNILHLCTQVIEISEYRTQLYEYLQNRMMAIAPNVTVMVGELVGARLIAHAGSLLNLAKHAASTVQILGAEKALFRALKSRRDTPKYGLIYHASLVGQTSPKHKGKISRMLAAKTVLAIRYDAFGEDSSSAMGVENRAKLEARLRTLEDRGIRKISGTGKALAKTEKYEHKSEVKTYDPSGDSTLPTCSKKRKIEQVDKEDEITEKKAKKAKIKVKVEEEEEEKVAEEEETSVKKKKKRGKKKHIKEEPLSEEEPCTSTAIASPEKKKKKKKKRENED
Chain of UniProt Q9BSF4 (Q9BSF4 whole entry): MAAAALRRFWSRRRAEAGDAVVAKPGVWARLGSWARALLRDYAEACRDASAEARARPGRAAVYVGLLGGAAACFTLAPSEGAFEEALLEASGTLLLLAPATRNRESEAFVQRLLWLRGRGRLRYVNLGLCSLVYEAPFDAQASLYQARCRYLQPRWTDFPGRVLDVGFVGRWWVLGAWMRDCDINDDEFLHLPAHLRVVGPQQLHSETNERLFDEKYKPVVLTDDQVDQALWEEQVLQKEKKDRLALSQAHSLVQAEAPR
Chain of UniProt Q9NVK5 (Q9NVK5 whole entry): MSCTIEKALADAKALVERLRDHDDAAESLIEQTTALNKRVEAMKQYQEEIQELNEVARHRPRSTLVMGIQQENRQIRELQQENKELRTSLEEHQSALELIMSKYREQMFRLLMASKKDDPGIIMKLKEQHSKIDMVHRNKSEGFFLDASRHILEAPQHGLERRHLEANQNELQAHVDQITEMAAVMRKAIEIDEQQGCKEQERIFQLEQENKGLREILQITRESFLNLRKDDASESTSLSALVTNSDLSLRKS
Chain of UniProt Q9NVG8 (Q9NVG8 whole entry): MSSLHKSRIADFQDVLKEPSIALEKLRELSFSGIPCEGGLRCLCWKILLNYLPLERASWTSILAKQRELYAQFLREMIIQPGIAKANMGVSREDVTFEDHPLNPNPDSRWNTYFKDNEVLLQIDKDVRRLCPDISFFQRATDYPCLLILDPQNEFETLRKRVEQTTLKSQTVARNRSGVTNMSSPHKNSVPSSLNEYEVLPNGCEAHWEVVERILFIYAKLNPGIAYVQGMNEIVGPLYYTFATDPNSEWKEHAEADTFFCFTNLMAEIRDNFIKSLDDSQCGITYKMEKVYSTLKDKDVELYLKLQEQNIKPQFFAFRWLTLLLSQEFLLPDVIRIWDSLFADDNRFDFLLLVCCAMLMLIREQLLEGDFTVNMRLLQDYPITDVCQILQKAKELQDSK
Chain of UniProt Q9NX40 (Q9NX40 whole entry): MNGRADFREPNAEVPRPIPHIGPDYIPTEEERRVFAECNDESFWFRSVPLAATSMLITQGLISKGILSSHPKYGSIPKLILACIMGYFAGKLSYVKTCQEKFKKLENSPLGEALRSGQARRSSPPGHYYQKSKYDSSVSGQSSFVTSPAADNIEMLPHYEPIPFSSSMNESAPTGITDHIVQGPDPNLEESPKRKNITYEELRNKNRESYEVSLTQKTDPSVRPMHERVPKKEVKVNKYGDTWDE
Chain of UniProt Q96I99 (Q96I99 whole entry): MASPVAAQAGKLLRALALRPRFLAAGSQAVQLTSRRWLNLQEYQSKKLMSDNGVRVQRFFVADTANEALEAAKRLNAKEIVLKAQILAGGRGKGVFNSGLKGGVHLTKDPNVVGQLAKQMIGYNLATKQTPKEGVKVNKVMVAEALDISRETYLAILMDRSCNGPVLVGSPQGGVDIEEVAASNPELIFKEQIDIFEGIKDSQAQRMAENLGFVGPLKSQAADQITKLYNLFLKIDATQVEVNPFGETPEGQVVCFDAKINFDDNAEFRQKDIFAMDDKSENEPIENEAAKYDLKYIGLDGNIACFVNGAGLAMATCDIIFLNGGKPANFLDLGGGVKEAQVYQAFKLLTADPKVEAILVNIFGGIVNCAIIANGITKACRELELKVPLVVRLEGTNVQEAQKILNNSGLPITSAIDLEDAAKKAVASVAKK
Chain of UniProt Q9NX24 (Q9NX24 whole entry): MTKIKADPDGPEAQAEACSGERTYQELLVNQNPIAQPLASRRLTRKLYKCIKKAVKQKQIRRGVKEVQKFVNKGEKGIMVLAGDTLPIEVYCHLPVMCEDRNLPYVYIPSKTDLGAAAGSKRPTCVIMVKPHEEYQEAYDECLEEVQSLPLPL
Chain of UniProt Q96EM0 (Q96EM0 whole entry): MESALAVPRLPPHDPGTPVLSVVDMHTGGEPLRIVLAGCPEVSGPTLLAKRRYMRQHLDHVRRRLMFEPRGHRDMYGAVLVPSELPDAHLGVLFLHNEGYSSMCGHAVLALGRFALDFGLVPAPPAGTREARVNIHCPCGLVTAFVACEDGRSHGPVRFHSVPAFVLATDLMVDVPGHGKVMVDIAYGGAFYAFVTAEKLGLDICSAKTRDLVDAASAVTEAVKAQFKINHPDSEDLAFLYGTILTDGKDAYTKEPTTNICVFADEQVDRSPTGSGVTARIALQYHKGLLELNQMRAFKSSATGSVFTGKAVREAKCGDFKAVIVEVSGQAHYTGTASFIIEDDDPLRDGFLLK
Chain of UniProt Q9UII2 (Q9UII2 whole entry): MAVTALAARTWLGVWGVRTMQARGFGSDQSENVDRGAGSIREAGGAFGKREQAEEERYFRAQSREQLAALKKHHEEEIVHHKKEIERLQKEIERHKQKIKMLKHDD
Chain of UniProt Q9Y333 (Q9Y333 whole entry): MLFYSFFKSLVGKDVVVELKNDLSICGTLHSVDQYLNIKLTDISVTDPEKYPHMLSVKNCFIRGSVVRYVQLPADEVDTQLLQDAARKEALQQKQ

Target	NP40-soluble protein abundance (concentration: 0.1mM)	NP40-soluble protein abundance (concentration: 0.5mM)	NP40-soluble protein abundance (concentration: 1mM)	NP40-soluble protein abundance (concentration: 2mM)	NP40-soluble protein abundance (concentration: 4mM)	NP40-soluble protein abundance (concentration: 6mM)	NP40-soluble protein abundance (concentration: 8mM)	NP40-soluble protein abundance (concentration: 10mM)
NHP2 (UniProt Q9NX24)	0.959 ± 0.056	0.942 ± 0.054	1.02 ± 0.069	1.09 ± 0.067	1.2 ± 0.096	1.39 ± 0.16	1.45 ± 0.16	1.75 ± 0.35
UniProt Q9NZM5	0.985 ± 0.053	0.939 ± 0.14	1.04 ± 0.083	1.03 ± 0.17	1.05 ± 0.16	1.07 ± 0.21	1.18 ± 0.17	1.13 ± 0.093
NOP58 (UniProt Q9Y2X3)	1.01 ± 0.049	1.02 ± 0.019	1.07 ± 0.075	1.19 ± 0.044	1.4 ± 0.066	1.58 ± 0.13	1.77 ± 0.11	2.07 ± 0.16
SMARCD1 (UniProt Q96GM5)	1.06 ± 0.036	1.11 ± 0.065	1.09 ± 0.089	1.18 ± 0.16	1.18 ± 0.17	1.18 ± 0.19	1.15 ± 0.18	1.16 ± 0.17
ILKAP (UniProt Q9H0C8)	0.959 ± 0.034	0.95 ± 0.023	0.905 ± 0.049	0.904 ± 0.058	0.88 ± 0.058	0.897 ± 0.048	0.87 ± 0.049	0.869 ± 0.065
UniProt Q9UII2	0.946 ± 0.08	0.972 ± 0.11	1.01 ± 0.078	0.936 ± 0.1	0.875 ± 0.1	0.908 ± 0.14	0.93 ± 0.07	0.963 ± 0.07
SAMM50 (UniProt Q9Y512)	1.13 ± 0.15	1.18 ± 0.19	0.999 ± 0.1	1.13 ± 0.29	1.11 ± 0.19	1.1 ± 0.22	0.985 ± 0.098	0.949 ± 0.17
UniProt Q96L91|Q96L91-2|Q96L91-3|Q96L91-5	1.03 ± 0.021	1.06 ± 0.04	1.12 ± 0.03	1.18 ± 0.061	1.24 ± 0.13	1.26 ± 0.14	1.32 ± 0.22	1.34 ± 0.23
SEC63 (UniProt Q9UGP8)	0.964 ± 0.023	0.977 ± 0.022	0.935 ± 0.045	0.926 ± 0.036	0.913 ± 0.073	0.927 ± 0.026	0.93 ± 0.022	0.897 ± 0.03
OCIAD1 (UniProt Q9NX40)	0.922 ± 0.025	0.9 ± 0.044	1.01 ± 0.016	0.982 ± 0.058	0.971 ± 0.072	0.956 ± 0.053	0.956 ± 0.034	0.974 ± 0.037
UniProt Q9BX67	1.04 ± 0.013	0.954 ± 0.065	0.965 ± 0.026	0.913 ± 0.066	0.905 ± 0.046	0.88 ± 0.086	0.953 ± 0.035	0.897 ± 0.06
UniProt Q9H3N1	0.957 ± 0.055	0.947 ± 0.043	0.935 ± 0.04	0.871 ± 0.062	0.858 ± 0.071	0.878 ± 0.091	0.885 ± 0.053	0.859 ± 0.065
UniProt Q9UKA9|Q9UKA9-4	1.04 ± 0.021	0.985 ± 0.025	1.01 ± 0.014	0.989 ± 0.045	0.947 ± 0.051	0.955 ± 0.036	0.963 ± 0.029	0.906 ± 0.027
UniProt Q9Y333	0.946 ± 0.08	0.98 ± 0.11	0.973 ± 0.091	0.939 ± 0.1	0.887 ± 0.12	0.989 ± 0.13	0.962 ± 0.089	0.963 ± 0.059
XRN2 (UniProt Q9H0D6)	0.993 ± 0.025	0.995 ± 0.027	0.974 ± 0.017	0.977 ± 0.027	0.985 ± 0.018	0.986 ± 0.027	1 ± 0.039	0.982 ± 0.028
SUCLG2 (UniProt Q96I99)	0.959 ± 0.049	0.966 ± 0.053	0.933 ± 0.043	0.901 ± 0.06	0.889 ± 0.059	0.889 ± 0.052	0.886 ± 0.048	0.871 ± 0.068
CHMP2B (UniProt Q9UQN3)	0.905 ± 0.051	0.909 ± 0.092	0.989 ± 0.079	0.931 ± 0.15	0.938 ± 0.12	0.967 ± 0.14	0.953 ± 0.085	0.932 ± 0.11
UniProt Q9UKZ1	1.52 ± 0.81	1.19 ± 0.11	1.4 ± 0.41	2.81 ± 2.7	1.26 ± 0.14	1.24 ± 0.11	1.29 ± 0.15	1.36 ± 0.051
X5CMH5 (UniProt Q03519)	1.09 ± 0.036	1.08 ± 0.054	0.978 ± 0.028	1.01 ± 0.085	0.976 ± 0.063	0.951 ± 0.051	0.934 ± 0.015	0.918 ± 0.065
UniProt Q9NVK5|Q9NVK5-2	0.987 ± 0.072	0.945 ± 0.1	1.16 ± 0.17	1.11 ± 0.086	1.13 ± 0.1	1.19 ± 0.092	1.28 ± 0.17	1.27 ± 0.2
MTMR6 (UniProt Q9Y217)	1.068 ± 0.0063	1.02 ± 0.027	0.967 ± 0.016	0.969 ± 0.01	0.93 ± 0.031	0.907 ± 0.0098	0.947 ± 0.034	0.913 ± 0.042
LUC7L2 (UniProt Q9Y383)	1.09 ± 0.11	1.4 ± 0.08	1.58 ± 0.098	1.54 ± 0.18	1.56 ± 0.12	1.66 ± 0.12	1.74 ± 0.15	1.7 ± 0.16
UniProt Q96MT7-2	1.09 ± 0.063	0.959 ± 0.033	1 ± 0.093	0.863 ± 0.12	0.869 ± 0.04	0.915 ± 0.14	0.834 ± 0.052	0.786 ± 0.082
UniProt Q96EM0	0.976 ± 0.19	0.971 ± 0.15	0.869 ± 0.093	0.892 ± 0.11	1.02 ± 0.026	0.929 ± 0.095	0.85 ± 0.16	0.895 ± 0.085
FAM117A (UniProt Q9C073)	1.31 ± 0.14	0.983 ± 0.018	1.28 ± 0.084	1.03 ± 0.024	1.1204 ± 7.8e-05	1.02 ± 0.037	1.1 ± 0.056	1.12 ± 0.086
UniProt Q92804|Q92804-2	0.976 ± 0.03	1.048 ± 0.0095	1.18 ± 0.09	1.35 ± 0.14	1.56 ± 0.22	1.73 ± 0.28	2.08 ± 0.35	2.59 ± 0.54
TBC1D13 (UniProt Q9NVG8)	0.962 ± 0.036	0.985 ± 0.048	0.927 ± 0.046	0.896 ± 0.047	0.857 ± 0.071	0.866 ± 0.066	0.847 ± 0.1	0.822 ± 0.089
UniProt Q9BSF4	1.16 ± 0.16	1.09 ± 0.11	1.12 ± 0.085	1.11 ± 0.027	1.18 ± 0.091	1.17 ± 0.037	0.972 ± 0.071	0.97875 ± 0.0002
SF3B5 (UniProt Q9BWJ5)	1.1 ± 0.16	1.11 ± 0.16	1.17 ± 0.23	1.27 ± 0.2	1.25 ± 0.21	1.33 ± 0.15	1.31 ± 0.19	1.38 ± 0.22
